Hits are enriched below; roughly 2.4% of the tested compounds scored in any of these assays.
D2 antag = antagonizes the human D2 dopamine receptor; HEK293 TREx D2 cells, calcium flux, dopamine EC80; inhibition, % at 10 µM; 340,000 compounds, 2% hits; in the data active = inhibition above about 30%; inactive = below that, where a call was filed
Target sequence (P14416 whole entry, looked up): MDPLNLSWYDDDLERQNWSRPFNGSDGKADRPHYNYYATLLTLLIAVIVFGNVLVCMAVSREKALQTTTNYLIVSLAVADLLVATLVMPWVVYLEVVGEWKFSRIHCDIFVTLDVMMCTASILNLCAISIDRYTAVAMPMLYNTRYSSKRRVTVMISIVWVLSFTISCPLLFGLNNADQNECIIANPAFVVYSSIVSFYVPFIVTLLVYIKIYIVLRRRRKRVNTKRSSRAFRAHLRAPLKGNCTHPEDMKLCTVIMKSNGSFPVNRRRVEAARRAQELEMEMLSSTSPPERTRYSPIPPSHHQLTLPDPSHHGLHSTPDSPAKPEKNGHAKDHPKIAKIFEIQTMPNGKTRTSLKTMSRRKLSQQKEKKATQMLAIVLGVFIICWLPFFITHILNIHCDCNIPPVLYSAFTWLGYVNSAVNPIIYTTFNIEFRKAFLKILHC
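HEK293 T-REx D2 cells, tet-induced, calcium dye no-wash. Cpd pintool add, 180 s kinetic, then EC80 DA, 180 s kinetic. Ca flux read.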
D2 PAM-1 = positive allosteric modulators of human D2 dopamine receptor. P14416. HEK293 T-REx D2, calcium flux, EC20 dopamine potentiation. potentiation, % at 10 µM. 340,000 compounds, 0.34% hits. AID 485347;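 active = potentiation over 3 SD above the plate norm, cut at about 30% in these data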
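Potentiation of an EC20 dopamine calcium response is measured in a force-coupled, tetracycline-inducible Hek293 Trex D2 line. Compound-only kinetic reads over 180 s flag agonists before dopamine addition.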
D2 PAM-2 = human D2 receptor positive allosteric modulation | DiscoveRx D2 beta-arrestin cells, luminescence, 90 min; 100% = 57 uM dopamine signal | 360,000 compounds, 0.23% hits | P14416 | potentiation, % (test concentration not listed); in the data active = potentiation above about 50%; inconclusive = mostly about 30% to 49%
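D2 cells co-treated with compound plus 50 nM dopamine (EC20) for 90 min at 37 deg C to detect potentiation. Beta-arrestin recruitment was read as enzyme-fragment luminescence after 1 h at ambient temperature. Full response was set by 57 uM dopamine.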
D2 ag-1 = D2 dopamine receptor (human) agonism | HEK293 T-REx D2 cells, calcium flux agonist mode | activation, % at 2 µM | 340,000 compounds, 0.53% hits;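 active = activation over 3 SD above normal in the single-dose calcium agonist read, cut at about 30% in these data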
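HEK293 Trex D2 cells, tetracycline-induced, o/n 30 C 5% CO2; no-wash Ca dye, RT 30–90 min; 10-cycle baseline, 23 nl cpd added, kinetic Ca read 180 s; agonist hits = positive Ca response.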
D2 ag-2 = human D2 receptor agonism in beta-arrestin assay. P14416. DiscoveRx PathHunter D2 beta-arrestin, luminescence, 90 min; 100% = 57 uM dopamine signal. activation, % (concentration not given with the values). 360,000 compounds, 0.084% hits; in the data active = activation above about 40%; inconclusive = between about 15% and that limit
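Agonist mode: compounds alone added to overnight-plated D2 PathHunter cells for 90 min at 37 C, with 57 uM final dopamine (EC100) defining full response. Beta-arrestin recruitment detected by chemiluminescent reagent, read after 1 h at ambient temperature.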
A number is an active result; n = inactive; u = inconclusive; x = not tested or not shown.

SMILES	D2 antag	D2 PAM-1	D2 PAM-2	D2 ag-1	D2 ag-2
CN1CCN(c2nc(Nc3ccccc3)nc(N)c2[N+](=O)[O-])CC1	83	n	n	n	n
COc1ccc(Cl)cc1NC(=O)C(OC)c1ccccc1 (centres undefined)	30.0	n	n	n	n
O=C(Nc1ccn(CCCN2CCN(c3ncccn3)CC2)c(=O)n1)OCc1ccccc1	x	x	x	x	n
COc1ccccc1CCNC(=O)Cn1ccc2cc(S(=O)(=O)N3CCC(C)CC3)ccc21	n	34	n	n	n
COc1cc(NS(=O)(=O)c2ccc(NC(=O)/C=C/c3ccc([N+](=O)[O-])cc3)cc2)ncn1	n	n	101.6	n	n
COc1ccc(NC(=O)CN(C)S(=O)(=O)c2ccc(C(=O)N3CCOCC3)s2)cc1	x	n	x	n	x
Cc1ccc(Cl)cc1N1CCN(C(=O)c2ccc(C)c(-n3c(C)nc4cccnc43)c2)CC1	x	n	x	n	x
CCCCc1nn2c(=O)cc(COC(=O)c3ccccc3NC(=O)c3cccc(C)c3)nc2s1	x	n	x	n	x
COc1ccc(/C=C2\CCCc3c2nc2ccccc2c3C(=O)O)cc1OC	31	n	x	184	x
Cc1cc(Nc2ccc(F)cc2)n2c(nc3ccccc32)c1C#N	x	n	x	n	x
Cc1ccc(C(C)C)c(OCCNCc2ccccc2)c1	67.2	n	n	n	n
CC(C)(C)c1cc(C(=O)NNC(=O)Nc2cccc(Cl)c2)n(Cc2ccccc2)n1	50	n	n	n	n
O=C(c1ccsc1)N1CCCC(N2CCN(c3ccccc3F)CC2)C1 (centres undefined)	n	n	n	n	n
CCCCN(Cc1ccccc1)C(=O)c1oc(=O)c2ccccc2c1-c1ccc(C)cc1	x	n	x	n	x
Cc1ccc(-c2noc(CCC(=O)NCc3ccco3)n2)cc1	60	n	n	n	n
CC(C)(C)C(=O)n1nc(-c2ccccc2)oc1=O	31	n	n	n	n
Cc1ccc(Cn2ncc3c(N4CCN(C)CC4)ncnc32)cc1	54.6	n	n	n	n
CN(C)Cc1nc2c(c(=O)[nH]1)C1(CCCCC1)Cc1ccccc1-2	37	n	n	n	n
COCCn1c(SCC(=O)Nc2cccnc2Cl)nc2ccccc21	x	x	n	x	n
C=C(C)Cn1c(SCC(=O)O)nnc1-c1ccc(C(C)(C)C)cc1	30	n	n	n	n
CN(C)CCCN1c2ccccc2CCc2ccc(Cl)cc21	89.1	n	n	n	n
COc1cc2cc(CNc3ccc(C)cc3)c(=O)n(CC(=O)Nc3ccc(F)cc3F)c2cc1OC	x	n	x	n	x
OCCNCC1(O)C2CC3CC(C2)CC1C3 (centres undefined)	n	n	n	n	n
COCCNc1nc2c(c(=O)n(C)c(=O)n2C)n1Cc1c(F)cccc1Cl	x	n	x	n	x
C=CCOc1ccc(CN(C)CC(=O)Nc2ccc3c(c2)CCC3)cc1	n	n	n	n	n
SMILES	D2 antag	D2 PAM-1	D2 PAM-2	D2 ag-1	D2 ag-2
COc1ccc(OC)c(CN2CCCCCC2)c1	n	n	n	n	n
Cc1cccc(NC(=S)NC2CC3CCC(C2)N3Cc2ccco2)c1C (centres undefined)	36	n	n	n	n
Cn1c(=O)c2c(ncn2CC2OCCO2)n(C)c1=O	32	n	n	n	n
O=C(Nc1cccc(C(F)(F)F)c1)c1ccc(Cn2cc(Br)cn2)o1	35	n	n	n	n
Cc1ccc2[nH]c(=O)c3cc(C(=O)NCc4cccc(Cl)c4)sc3c2c1	x	n	x	n	x
Cc1ccc(S(=O)(=O)N(C)C)cc1NC(=S)Nc1ccc2cn[nH]c2c1	43	n	n	n	n
Cc1ccc2c(c1)-c1[nH]c(=S)ncc1CS2	n	n	60.4	n	n
OCCN(Cc1ccccc1)CC1CCCCC1	n	n	n	n	n
COc1ccc(Cn2c(NCC(C)C)nc3c2c(=O)n(C)c(=O)n3C)cc1	x	n	x	n	x
O=C(c1ccco1)N1CCN(C(c2cccs2)c2nnnn2C2CCCC2)CC1 (centres undefined)	n	n	n	n	n
CN1/C(=C\C=C(/C#N)C(=O)Nc2ccc(Cl)cc2)C(C)(C)c2ccccc21	n	n	n	40	n
CC(=O)N1c2ccc(S(=O)(=O)N(C)CC(=O)NCc3ccccc3)cc2CC1C (centres undefined)	n	n	n	n	n
CNCCC=C1c2ccccc2C=Cc2ccccc21	x	x	n	x	n
CC(=O)c1ccc(N2CCN(C(=O)CN3C(=O)NC4(CCCCC4)C3=O)CC2)c(F)c1	30.7	n	n	n	n
O=C1C(Cl)=C(NCCCN2CCOCC2)C(=O)c2ccccc21	x	x	n	x	n
COc1ccccc1Nc1nc(N)nc(CN2CCN(c3ccccc3F)CC2)n1	n	n	n	n	n
CCOC(=O)c1c(C)c(-c2ccccc2)n(CC(=O)NCc2ccccc2)c1C	x	n	x	x	x
CN1CCN(S(=O)(=O)c2cc([N+](=O)[O-])ccc2Cl)CC1	n	n	n	n	n
CC(C)(C)NC(=O)C(c1ccncc1)N(C(=O)c1csnn1)c1ccccc1 (centres undefined)	n	n	n	n	n
COc1ccc2[nH]c3c(c2c1)CCN1C(=O)N([C@@H](C)C(=O)NCc2ccccc2)C(=O)[C@]31C	n	n	n	36.0	n
CCOc1ccc(N2C(=O)c3[nH]nc(-c4ccc(OC)cc4)c3C2c2cccs2)cc1 (centres undefined)	x	n	x	x	x
Cc1ccc(Cl)cc1NC(=S)N(CCCN1CCN(C)CC1)Cc1ccco1	71.0	n	n	n	n
COc1cc(OC)c(CNC2CCCCCC2)cc1Br	48.7	n	n	n	n
CCC(C(=O)Nc1cc(OC)c(NC(=O)c2ccccc2)cc1OC)c1ccccc1 (centres undefined)	41.9	n	n	n	n
COc1ccc(Cl)cc1NC(=O)NCC1CCN(Cc2cc(C)ccc2C)CC1	54.6	n	n	n	n
Nc1ccc2oc(CCc3ccccc3)nc2c1	37.9	n	u	n	n
O=C(CC1SC(N2CCCCC2)=NC1=O)Nc1ccc(C(=O)Nc2ccccc2)cc1 (centres undefined)	n	n	n	n	n
CC1(C)CC(=O)c2sc(NS(=O)(=O)Cc3ccccc3)nc2C1	n	34	n	n	n
CCc1ccccc1NC(=O)N1CC(CC)Oc2ccc(Cl)cc21 (centres undefined)	x	n	x	n	x
CCN(Cc1ccccc1)S(=O)(=O)c1ccc(-c2coc(C)n2)cc1	x	n	x	n	x
